Assay outcomes as filed in PubChem.
Imprint erasure – inducers of genomic imprint erasure in mouse ES cells | mouse ES Peg3-LacZ reporter, beta-gal luminescence, 40 h | Potency, µM (top dose mostly 60.7 µM), for the others: at the top dose activity change, positive = activation, usual class: activators | 110,000 compounds, 0.02% hits | AID 1948
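Gelatin-coated wells received 300 freshly trypsinized female ES cells with a Peg3LacZ-Neo reporter on the maternal allele, then incubated 40 hours at 37C. BetaGlo was added for 5 minutes at room temperature before a single luminescence read.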
p53ts 39C tox – p53ts cell cytotoxicity, nonpermissive temperature; H1299-p53A138V viability at 39C, ATP luminescence, 24 h; 130,000 compounds, 1.5% hits; Potency, µM (titrated, usually from 46.1 µM), for the others: top-dose activity change, negative = cell killing, hits mostly cytotoxic; also: % is scaled to controls: 0 for no effect and ±100 for the full control effect; nearly all actives have a fitted effect of over 55% in size
Tau fil binding – tau filament binding. Potency, µM (titrated, usually from 57.1 µM), inactives show at the top dose activity change, negative = inhibition. 71,000 compounds, 2% hits. recombinant tau filaments, thioflavin S fluorescence, 15 h; filaments grown with octadecylsulfate alongside compound. AID 596;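 also: % is scaled to controls: 0 for no effect and ±100 for the full control effect; actives lower thioflavin S fluorescence by blocking filaments or displacing dye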
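Tau 2 uM in ThS buffer dispensed; compound added; 60 uM ODS added (finals 1 uM tau, 30 uM ODS); 15 h 37 C; fluor ex450/em510.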
FLuc inh – firefly luciferase inhibition | P08659 | purified firefly luciferase, luminescence, 8 min | Potency, µM (series often up to 57.1 µM), for inactives: top-dose activity change, negative = inhibition, most hits filed as inhibitors | 72,000 compounds, 2.2% hits; also: % is scaled to controls: 0 for no effect and ±100 for the full control effect; nearly all actives have a fitted effect of over 40% in size
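Inhibition of light generation by firefly luciferase from ATP and luciferin was profiled with concentration-response curves per sample, ATP held at 10 uM within the enzyme's linear range. Plates were read by luminescence after an 8-minute ambient incubation.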
p53ts 32C tox – cytotoxicity in p53ts cells at permissive temperature. H1299-p53A138V at 32C, ATP luminescence viability, 24 h. Potency, µM (doses to about 46.1 µM), for inactives: at the top dose activity change, negative = cytotoxicity, actives largely listed as cytotoxic. 130,000 compounds, 0.93% hits;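 also: 0% = DMSO and -100% = full killing by reference compound; nearly all actives have a fitted effect of over 55% in size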
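H1299-p53 A138V cells (temperature-sensitive p53) exposed 24 h to up to 46 uM compound at 32C, where p53 is wild-type in conformation. Viability read as ATP luminescence and normalised to DMSO and 100 uM tamoxifen. AC50 fitted with the Hill equation.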
* marks the source's active call; other numbers are inactive results; [ ] = remark or other dose. Shown are actives, neighbours in structure and some others; about 3.4% of the full set was active somewhere. Calls follow the shape of the dose curve; as a rule, active = well fitted curve in the direction sought with a large enough effect; inconclusive = small, poorly fitted or top-dose-only effect, or another doubt; inactive = no such curve, though single readings can be large; an effect the other way counts as inactive or inconclusive. Potency is read from the fitted curve at half-maximal effect.

For Nc1ccccc1O.O.O=C(O)[C@H]1[O][Sb][O][C@H]1C(=O)O the results were Imprint erasure 0.32µM*, p53ts 39C tox inconclusive, Tau fil binding -13%[11.4 µM], FLuc inh 2%[11.4 µM] and p53ts 32C tox 7%[9.22 µM].
C#CCN1C(C)=C(C(=O)CCO)[C@@H](c2cccc(-n3oo3)c2)C(C(=O)OC)=C1C was read as Imprint erasure -12%, p53ts 39C tox 6%, Tau fil binding 40µM*, FLuc inh 3% and p53ts 32C tox 6%.
`C[C@@H]1Cc2cc3c(cc2C(c2ccc(N)cc2)=NN1)OCO3` gave p53ts 39C tox 13%, Tau fil binding 40µM*, FLuc inh -4% and p53ts 32C tox 5%.
COc1ccccc1NC(=O)c1oc2ccccc2c1NC(=O)c1ccccc1C(F)(F)F was read as Imprint erasure -24%[10.9 µM], p53ts 39C tox 16µM* and p53ts 32C tox inconclusive.
Cc1ccc(Cl)cc1NC(=O)NCc1cccn1Cc1ccc(F)cc1 was read as Imprint erasure -1%[10.9 µM], p53ts 39C tox 10µM* and p53ts 32C tox inconclusive.
